Values without a mark were called inactive. Calls of active or inactive are those of the source. No rule for the calls is given here. Where only a bound is given, the exact number is not on record here.
Potency is read from the fitted curve at half-maximal effect.

The subject of the assay is HIV-1 nucleocapsid protein NCp7 (binding to TG oligonucleotide). Nature of the assay: HIV Nucleocapsid (AID 346).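 Also: potency is for inhibitors that block NC binding and lower polarization.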 Particulars: HIV-1 NC / fluorescein-TGTGTGTG probe, fluorescence polarization. The essentials: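 NCp7 100 nM + fluorescein TG4xF 10 nM; Hepes pH 7.5/250mM NaCl/1uM ZnCl2/0.004% PEG 20000; 1 hr RT; FP, 45 s exposure; oligo-only wells as negative control.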
(Polarisation of emitted light reports the rotation of a fluorescent probe.)
For `N#Cc1ccc(CN2CC3(CCN(C(=O)c4cnccn4)CC3)C2)cc1`, the Potency is more than 20 µM.
To `CCNc1ncc2nc(-c3cn(C)c4ccccc34)c(=O)n(CCC#N)c2n1` belongs more than 20 µM.
On to `COc1ccccc1-c1cncnc1NCCc1cnc[nH]1`, for which the Potency was more than 20 µM.
To `COc1cccc(-c2nccc(NCc3ccccc3OC)n2)c1` belongs more than 20 µM; to `N#Cc1ccc(CN2CCCC3(CCN(C(=O)c4cnccn4)CC3)C2)cc1`, more than 20 µM; to `O=c1c(-c2cccs2)nc2cnc(N3CCNCC3)nc2n1Cc1cccs1`, more than 20 µM.
To `COc1ccc(NC(=O)N2CCC3(CC2)CCN(C(=O)c2cccn2C)CC3)cc1` belongs more than 20 µM.
The result for `Cc1noc(C)c1C(=O)N1CCC2(CCN(Cc3cc(C(F)(F)F)cc(C(F)(F)F)c3)CC2)CC1` reads more than 4 µM; that for `Cc1nc2cncnc2n(Cc2ccccc2)c1=O`, more than 20 µM.
As for `COCC(=O)N1CCC2(CC1)CCN(C(c1ccccc1)c1ccccc1)CC2`, the Potency is more than 20 µM.
The result for `CCNc1ncc2nc(-c3cccs3)c(=O)n(CCC#N)c2n1` reads 6.37 µM (active).
The result for `FC(F)(F)c1ccccc1-c1cncnc1NCc1cccnc1` reads more than 20 µM.
To `O=C(c1cc(C(F)(F)F)cc(C(F)(F)F)c1)N1CCC2(CCCN(c3ccccn3)C2)CC1` belongs more than 20 µM.
Consider `c1nc(NC2CCNCC2)c2cc(-c3ccc4c(c3)OCO4)ccc2n1`, for which the Potency was more than 20 µM.
With `O=C(c1ccco1)N1CCC2(CC1)CCN(c1ccccn1)CC2`, the Potency was more than 20 µM.
To `CN(Cc1ccco1)c1cc(-c2cccc(C#N)c2)ncn1` belongs more than 20 µM; to `N#CCCn1c(=O)c(CCc2ccccc2)nc2cnc(Oc3cccc(Cl)c3)nc21`, more than 20 µM.
The result for `CN(C)C(=O)c1ccc(-c2cc(NCc3cccnc3)ncn2)cc1` reads more than 20 µM.
The result for `COc1ccccc1CN1CCC2(CC1)CCN(C(=O)c1cccn1C)CC2` reads more than 20 µM; that for `O=c1c(-c2cc(F)cc(F)c2)nc2cnc(N3CCOCC3)nc2n1C1CC1`, more than 20 µM; that for `N#Cc1ccc(CN2CC[C@@]3(CCCN(C(=O)c4cccc(F)c4)C3)C2)cc1`, more than 20 µM.
Turning to `COC(=O)N1CCC[C@@]2(CCN(C(=O)Nc3ccccc3)C2)C1`, the Potency is more than 20 µM.
Take `CN(C)c1ncc2nc(-c3cc(F)cc(F)c3)c(=O)n(C3CC3)c2n1`: the Potency was more than 20 µM.
To `Cc1noc(C)c1C(=O)N1CCC2(CC1)CN(c1cccc(-c3ccccc3)c1)C2` belongs more than 20 µM; to `O=c1c(-c2ccccc2)nc2cnc(N3CCOCC3)nc2n1C[C@H]1CCCO1`, more than 20 µM.
The result for `O=S(=O)(c1ccccc1)N1CCC2(CCCN(c3ccncc3)C2)CC1` reads more than 20 µM.
The result for `c1cncc(-c2nc(N3CCNCC3)c3ccccc3n2)c1` reads more than 20 µM; that for `O=S(=O)(c1ccccc1)N1CCC2(CCN(Cc3ccccc3)CC2)CC1`, more than 20 µM; that for `Cc1noc(C)c1C(=O)N1CCC2(CCCN(Cc3ccc(C#N)cc3)C2)CC1`, more than 20 µM.
Turning to `COc1ccc(-c2nc3cnc(N(C)C)nc3n(CCc3ccccc3)c2=O)cc1`, the Potency is more than 4 µM.
Take `CS(=O)(=O)Nc1cccc(-c2nc(NC3CC3)c3ccccc3n2)c1`: the Potency is more than 20 µM.
The result for `c1ccc(-c2cccc(N3CC[C@@]4(CCCNC4)C3)c2)cc1` reads more than 20 µM.
The result for `c1ccc(-c2cccc(N3CCC4(CCNCC4)CC3)c2)cc1` reads more than 20 µM.
Turning to `COc1ccc(CNc2ccnc(-c3ccccc3CN(C)C)n2)c(OC)c1`, the Potency was more than 20 µM.
To `Cn1cccc1C(=O)N1CCC2(CCCN(C(c3ccccc3)c3ccccc3)C2)CC1` belongs more than 20 µM; to `COc1ncc2nc(CCc3ccccc3)c(=O)n(C3CC3)c2n1`, more than 20 µM; to `COCC(=O)N1CCC[C@@]2(CCN(c3ncccn3)C2)C1`, more than 20 µM.
To `COc1ccc2[nH]cc(CCNc3cc(-c4cccc(C#N)c4)ncn3)c2c1` belongs more than 20 µM; to `CC(=O)N1CCC2(CC1)CCN(c1ccc(-c3ccccc3)cc1)CC2`, more than 20 µM; to `COc1ccccc1CN1CC2(CCN(C(=O)c3cnccn3)CC2)C1`, more than 20 µM.

Source of the values: PubChem BioAssay (NCATS).
